Bioassay records (PubChem BioAssay)
DT40 TDP1 CPT: DT40-hTDP1 cell growth loss with CPT; actives 12% (n = 420,000); Potency, µM (series often up to 46.2 µM), inactives show top-dose activity change, negative = growth inhibition, actives largely listed as inhibitors; chicken DT40 Tdp1-/-;hTDP1 cells + 20 nM CPT, ATP luminescence, 48 h; AID 686979; note: potency is the fitted concentration of half-maximal effect; % is set by controls: 0 for no effect and ±100 for the full control effect; nearly all actives have a fitted effect of over 55% in size
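Chicken DT40 Tdp1-/- cells complemented with human TDP1, 400 cells/well, exposed to compounds plus 20 nM camptothecin for at least 48 h at 37 C; viability read as ATP content by CellTiter-Glo luminescence.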
TDP1 cell noCPT: qHTS for Inhibitors of human tyrosyl-DNA phosphodiesterase 1 (TDP1): qHTS in cells in absence of CPT; DT40 Tdp1-/- hTDP1 cells, no CPT, ATP luminescence, 48 h; actives 15% (n = 420,000); Potency, µM (series often up to 46.2 µM), inactives show top-dose activity change, negative = growth inhibition, usual class: inhibitors; note: potency is the fitted concentration of half-maximal effect; % is set by controls: 0 for no effect and ±100 for the full control effect; nearly all actives have a fitted effect of over 55% in size
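Cells were dispensed at 400 per well, compounds added by pin tool, plates incubated ≥48 hr at 37 °C, then CellTiter-Glo added for 30 min at room temperature before luminescence reading. Line: DT40 Tdp1-/- complemented with hTDP1; camptothecin omitted.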
TDP1 inh: inhibitors of human tyrosyl-DNA phosphodiesterase TDP1. Q9NUW8. recombinant TDP1, AlphaScreen DNA substrate cleavage. Potency, µM (highest dose often 130 µM), without a hit: at the highest dose activity change, negative = inhibition, hits mostly inhibitors. actives 0.28% (n = 350,000); note: potency is the fitted concentration of half-maximal effect; % is set by controls: 0 for no effect and ±100 for the full control effect; nearly all actives have a fitted effect of over 40% in size
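E. coli-derived human Tdp1, 1 nM final. Cpd preinc 15 min RT; substrate 15 nM final, 5 min RT; AS bead mix 10 ug/ml final, 10 min RT. Signal loss = tyrosine-FITC cleavage. No-enzyme wells = max signal.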
TGFb SMAD3 inh: blocks TGF-b signaling; HepG2 CAGA-GFP TGF-b/SMAD3 reporter, GFP fluorescence, 18 h; TGF-beta stimulated, 500 pg/mL final; actives 1.2% (n = 410,000); Potency, µM (doses to about 46.1 µM), inactives show at the highest dose activity, negative = inhibition, actives largely listed as inhibitors; note: potency is the fitted concentration of half-maximal effect; % is set by controls: 0 for no effect and ±100 for the full control effect; nearly all actives have a fitted effect of over 65% in size
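Smad-responsive CAGA-GFP expression was quantified in HEPG2 cells exposed to compounds and 500 pg/mL final TGF-beta for 18 h at 37 degrees C; unstimulated wells defined full inhibition.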
HepG2 viability: HepG2 cytotoxicity, counter-screen for TGF-b inhibitors | HepG2 CAGA-GFP viability, ATP luminescence, 18 h | actives 0.76% (n = 410,000) | Potency, µM (series often up to 46.1 µM), for the others: at the highest dose activity change, negative = cytotoxicity, most hits filed as cytotoxic | AID 588856; note: potency is the fitted concentration of half-maximal effect
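CellTiter-Glo luminescence gave cytotoxicity after 18 hours at 37 degrees C. The cells were HepG2 CAGA-GFP in 1% FBS DMEM, stimulated with 500 pg/mL TGF-beta after compound addition. %Activity was normalised to no-cell wells (complete cell-killing) and DMSO (no toxicity), and curves were fitted and classified.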
IL1B secr inh: inflammasome signaling inhibition, IL-1 beta readout; activity change, % at 57.5 µM; THP-1 LPS/ATP IL-1B secretion, AlphaLISA, 16 h; stronger effect = lower value; actives 4.7% (n = 360,000); in the data active = activity change below about -50%; inconclusive = mostly about -30% to -49%; note: % is set by controls: 0 for no effect and ±100 for the full control effect
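THP-1 cells pretreated 1 hr with compounds (up to 57.5 uM final), then stimulated with LPS (250 ng/mL final) plus ATP (1.25 mM final); secreted IL-1B measured by AlphaLISA after 16 hr, decreased signal indicating inhibition.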
Active calls of the source: *; ? = inconclusive; nt = no result shown; ! = repeats disagree. Shown are actives, neighbours in structure and some others; about 18% of the full set was active somewhere. Unless noted, calls come from the whole dose curve; as a rule, active = well fitted curve in the direction sought with a large enough effect; inconclusive = small, poorly fitted or top-dose-only effect, or another doubt; inactive = no such curve, though single readings can be large; an effect the other way counts as inactive or inconclusive.

SMILES | DT40 TDP1 CPT | TDP1 cell noCPT | TDP1 inh | TGFb SMAD3 inh | HepG2 viability | IL1B secr inh
COc1ccccc1N1CCN(C(=O)C2CCC(Cn3c(=S)[nH]c4ccccc4c3=O)CC2)CC1 (stereo not drawn) | 23.1µM* | ? | 7.1% | ? | -13.8% | 29.7
Cn1c(SCC(=O)c2ccc3c(c2)NC(=O)CO3)nc2ccccc21 | ? | ? | -4.8% | 3.0% | 0.3% | 43.0
C[C@H](NC(=O)c1cc2c([nH]c3ccccc32)c(-c2ccccc2)n1)C(=O)O | ? | ? | nt | -18.1% | -13.6% | 5.1
O=C(Nc1ccc(Cl)cc1)NN1CCCCCC1 | 2.6% | -17.9% | nt | 2.9% | -5.3% | -16.5
CN(C)c1ccc(C(=O)/C=C/c2ccc(Br)cc2)cc1 | -19.1% | ? | 1.1% | 8.9% | -18.5% | -22.8
COc1cccc(-c2ccc(C3=CC(=O)CC(C)(C)C3=O)cc2)c1OC | ? | 20.6µM* | nt | 1.5% | -36.4% | -4.5
C[C@H]1Cn2cnc(C(=O)Nc3ccccc3)c2C(=O)N1 | -9.9% | -25.6% | nt | 17.0% | 2.6% | -21.2
N#Cc1ccc(CN2CCC3(CC2)CCN(C(=O)c2cc(C(F)(F)F)cc(C(F)(F)F)c2)CC3)cc1 | 23.1µM* | 13µM* | nt | nt | nt | nt
CSCC[C@H](NC(=O)[C@H](CO)NC(=O)[C@H](Cc1ccc(O)cc1)NC(=O)[C@@H](N)CO)C(=O)N[C@@H](CCC(=O)O)C(=O)N[C@@H](Cc1cnc[nH]1)C(=O)N[C@@H](Cc1ccccc1)C(=O)N[C@@H](CCCNC(=N)N)C(=O)N[C@@H](Cc1c[nH]c2ccccc12)C(=O)NCC(=O)N[C@@H](CCCCN)C(=O)N1CCC[C@H]1C(=O)N[C@H](C(=O)NCC(=O)N[C@@H](CCCCN)C(=O)N[C@@H](CCCCN)C(=O)N[C@@H](CCCNC(=N)N)C(=O)N[C@@H](CCCNC(=N)N)C(=O)N1CCC[C@H]1C(=O)N[C@H](C(=O)N[C@@H](CCCCN)C(=O)N[C@H](C(=O)N[C@@H](Cc1ccc(O)cc1)C(=O)N1CCC[C@H]1C(=O)O)C(C)C)C(C)C)C(C)C | nt | nt | 13.4% | nt | nt | nt
COc1ccccc1NC(=S)N(CCCN1CCOCC1)Cc1cn(C)c2ccccc12 | 14.6µM* | 16.4µM* | 10.5% | -0.3% | -3.7% | -7.7
O=C(O)c1ccc(CSc2nc3ccccc3c(=O)n2-c2ccccc2)cc1 | -18.0% | -8.0% | nt | 4.7% | -18.9% | -8.7
COc1ccccc1CCn1cnc(-c2ccc(Br)cc2)c1C(C)C | 14.6µM* | 18.4µM* | nt | nt | nt | 0.0
Cc1ccc(NC(=S)NCC(O)c2ccccc2)c(C)c1 (stereo not drawn) | ? | -9.2% | nt | -12.8% | 5.0% | 3.8
CCCC(=O)Nc1ccc(N2CCOCC2)cc1 | -24.4% | -1.4% | 0.0% | -0.2% | 1.9% | 4.9
COc1ccc(-c2csc(Nc3ccccc3)[n+]2Cc2ccccc2)cc1 | ? | 14.6µM* | 5.3% | ? | -72.7% | -26.9
O=[N+]([O-])c1ccc(S(=O)(=O)Nc2nc3ccccc3nc2Nc2ccccc2)cc1 | 3.26µM* | 2.91µM* | 1.6% | ? | 0.7% | -73.0*
Cc1sc2ncn(/N=C/c3cn(-c4ccccc4)nc3-c3ccccc3)c(=O)c2c1C | nt | nt | 0.3% | -3.6% | -15.9% | nt
CCOc1ccccc1N(CC(=O)Nc1cccc(OC)c1)S(=O)(=O)c1ccccc1 | 29.1µM* | ? | -3.7% | 28.1% | -1.6% | 10.1
